Consider 39 compounds from PubChem BioAssay (NCI).

Values joined by “and” are separate entries in the source; they are usually repeats but may differ in a detail not shown here. Identical values can stand only once. Compounds without any hit were thinned out: in the full panel of roughly 83,000, 20% have a hit.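 Step 1: grow cells in 96-well plates. Step 2: add test compound at a single concentration. Step 3: incubate 48 h. Step 4: record percent growth.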 Values without a mark were called inactive. Active and inactive are the calls of the source.

One experiment has as its system KM12 colon. The experiment in a line: NCI-60 one-dose screen, 48 h (100 = growth as untreated, 0 = no growth, -100 = all killed). Particulars: 1 µM. Here is the method:
Growth inhibition of the KM12 human tumor cell line is measured as a screen for anti-cancer activity. Cells are grown in 96 well plates and exposed to the test compound for 48 hours. Compounds are tested at a single concentration, which is 10^-5 M for most compounds. The reported endpoint is percent growth (GI% or GIPRCNT), where numbers from 0 - 100% represent growth inhibition, and numbers from -100% - 0 represent cell death. For example, a value of 40 represents 60% growth inhibition. A value of 0 means no net growth occurred over the course of the experiment. A value of -40 indicates 40% of cells at the beginning of the experiment died by the end of the experiment. A value of -100 means all cells are dead at the end of the experiment.
NCI-60 Human Tumor Cell Lines Screen was performed using the standard one-dose NCI protocol, which is described in more detail at https://dtp.cancer.gov/discovery_development/nci-60/default.htm.
Compounds with GIPRCNT values below 10 were considered active. Activity score was based on GIPRCNT using the following formula: […]
Score is 0 for GIPRCNT values of 100 or above, 50 for GIPRCNT values of 0, and 100 for GIPRCNT values of -100.
As to `CC/C(=C(/c1ccc(O)cc1)c1ccc(OCCN(C)C(=O)COCCOCCNC(=O)Cc2ccc3c(c2)CN([C@@H]2CCC(=O)NC2=O)C3=O)cc1)c1ccccc1`, the growth is 105%.

The experiment is the same for the next values; noted with them: 10 µM.
For `CC/C(=C(/c1ccc(O)cc1)c1ccc(OCCN(C)C(=O)COCCOCCNC(=O)Cc2ccc3c(c2)CN([C@@H]2CCC(=O)NC2=O)C3=O)cc1)c1ccccc1`, the growth is 50.3%.

Still in this experiment, the particulars now being: 10 µM unless noted.
Turning to `N#Cc1cc(-c2ccc3ncnc(N4CCc5cc(F)c(Cl)cc54)c3c2)cnc1N`, the growth was 67.2%. With `OC(c1ccccc1)(c1ccccc1)C1CCN(c2ccc3nnc(Cl)n3n2)CC1`, the growth is 30.9%. Turning to `CN(CCSSCCN1CCOCC1)C(=O)Oc1cc2c(c3ccccc13)[C@H](CCl)CN2C(=O)c1cc2cc(OCCCN3CCC3)ccc2[nH]1`, the growth is -23.5% (active). For the compound `O=C(Nc1ccc(-c2ccc3c(c2)NC(=O)/C3=C\c2ccc[nH]2)cc1)Nc1ccc(Cl)c(Cl)c1`, the growth was 8.6% (active).

With `C/C(=N\Nc1ccc(C(=O)O)cc1)c1cnn(-c2cc(=O)[nH]c3ccc(C)cc23)c1C`, the growth is 99.9%. Turning to `Cc1ccc(Cl)cc1NC(=O)Nc1nc2ccc([N+](=O)[O-])cc2s1`, the growth is -2.73% (active). In the case of `COc1ccc2c(c1)C(Sc1ccc(Cl)cc1)c1c(nc(N)c(C#N)c1N)O2` (stereo not given), the growth is 47%. With `Nc1nc(-c2ccccc2)c(N=Nc2ccc(Cl)cc2Cl)s1`, the growth was -70.8% (active). In the case of `O=C(N/N=C/c1c[nH]c2ccccc12)Nc1ccc(F)c(Cl)c1`, the growth is -14.7% (active). Take `CSc1ccc(OCc2nc3ccccc3n2-c2cccc(NS(C)(=O)=O)c2)cc1`: the growth was 103% and 78.8%. As to `COc1ccc(-c2cc(C(=O)Oc3ccc(C=O)cc3OC)nn2-c2ccc(S(C)(=O)=O)cc2)cc1`, the growth is 103%. `Oc1ccc(Cl)c(Nc2ncnc3c2cnn3CC(Cl)c2ccc(Br)cc2)c1` (stereo not given): the growth is 85.9%.

With `CC(=O)Nc1cccc(-n2c(COc3ccc(I)cc3)nc3ccccc32)c1`, the growth is 94.7% and 98.5%.

As for `COc1cc(C=O)ccc1OC(=O)c1cc(-c2ccc(C)cc2)n(-c2ccc(S(C)(=O)=O)cc2)n1`, the growth is 104%. Regarding `Cc1ccc(C(=O)Nc2cc(-n3cnc(F)c3)cc(C(F)(F)F)c2)cc1C#Cc1cnc2cccnn12`, the growth is 39.1%.

Take `Cc1ccc(-c2cc(-c3ccccc3)[nH]c(=O)c2C#N)cc1`: the growth is 91.2%. As to `COc1cccc(NC(=O)c2ccc(NC(=O)CCl)s2)c1`, the growth is 42.4%. Turning to `O=c1c(-c2nc(-c3ccccc3)c(-c3ccccc3)[nH]2)coc2ccc(F)cc12`, the growth is 23.4%.

Consider `CCN1C(=O)N(CC)C2NNC(Sc3c(C(=O)O)c4ccccc4n(CCC(C)C)c3=O)=NC21` (stereo not given), for which the growth was 21.3%.

In the case of `COc1cc(CNC(=O)C[C@H](C)CCC=C(C)C)ccc1OCc1cn(-c2cccc(C(F)(F)F)c2)nn1`, the growth was 85%. For the compound `O=C(CSc1nc2ccccc2c(=O)[nH]1)Nc1ccccc1C(=O)O`, the growth is 100%.

Take `Cn1cc(-c2cc(N)n3nc(-c4c[nH]c5ccc(F)cc45)cc3n2)c2cccnc21`: the growth was -66% (active).

`O=C(N=Nc1c(O)[nH]c2ccc(Br)cc12)c1ccc2nc(-c3ccc(Cl)cc3)[nH]c2c1`: the growth is 22.4%.

As for `Oc1ccc(F)c(Nc2nc(SCCN3CCOCC3)nc3c2cnn3CC(Cl)c2ccc(Br)cc2)c1` (stereo not given), the growth is 11%. As for `COc1sc(/C=N/NC(=O)c2[nH]c3ccc(Br)cc3c2-c2ccccc2)cc1Cl`, the growth is -16.1% (active). Take `N#Cc1c(-c2ccc(F)cc2)nc(SCc2ccccc2)nc1N1CCNCC1`: the growth is -84.3% (active). For the compound `CN(C)c1nc(NCCNS(=O)(=O)c2ccc(C(=O)/C=C/c3ccc(C(F)(F)F)cc3)cc2)nc(N2CCOCC2)n1`, the growth was -80.7% (active). As to `CC1=C(C(=O)OCc2ccccc2)C(c2ccc(N(C)C)cc2)n2c(nc3ccccc32)N1` (stereo not given), the growth is 73.4%. On to `CCOc1ccc2[nH]c(=O)c(C(c3nnnn3CC3CCCO3)N3CCN(Cc4ccccc4)CC3)cc2c1` (stereo not given), for which the growth is 101%. Still for that read-out and setting: for `COc1cc(/C=C/C(=O)c2cnn(-c3cc(=O)[nH]c4ccc(Br)cc34)c2C)cc(OC)c1OC` the value was -42.6% (active); for `Nc1cc2ccccc2c(=O)n1NC(=O)c1ccc(Br)cc1`, 92.7%. For `COc1ccc(C(=O)C[n+]2cccc3c4ccccc4ccc32)cc1`, the growth was 34.9%. On the same count and under the same terms, the result for `O=C(Cc1c(-c2ccccc2[N+](=O)[O-])n(-c2ncnc3c2c(-c2ccccc2)c(-c2ccccc2)n3Cc2ccccc2)[nH]c1=O)c1ccc(Cl)c(Cl)c1` reads 15.7%; that for `COc1ccc(N=Nc2c(N)nn3c(N)c(C#N)c(-c4ccc(C)cc4)nc23)cc1`, 43.5%; that for `CCOc1ccc(-c2cc(-c3cc(C(C)C)c(O)cc3C)nn2-c2ccc(S(N)(=O)=O)cc2)cc1`, 7.96% (active).

Take `CN1C(=O)C2(C(C#N)=C(c3ccc(Cl)cc3)Nc3c2c(-c2ccccc2)nn3-c2ccccc2)c2ccccc21` (stereo not given): the growth was 94.9%. For `Cn1cc(Nc2ncnc(-c3ccc(N4CCCC4)c(C#N)c3)n2)cn1`, the growth was 55.2%. On the same count and under the same terms, the result for `O=C(Cn1c(-c2ccccc2)nc2ccccc21)N=Nc1c(O)[nH]c2ccc(Cl)cc12` reads 32.2%.
